Compound activity as filed in PubChem BioAssay.
Most compounds without a hit are left out; they make up all but 2.9% or so of the library.
A3A deaminase: inhibitors of human APOBEC3A DNA deaminase; P31941; recombinant A3A, FAM/TAMRA ssDNA deamination fluorescence; inhibition, % at 20 µM; actives 0.41% (n = 330,000);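 active = at least 40% inhibition at 20 µM here, with at most 30% in a related deaminase screen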;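 also: plate controls were A3A with DMSO for no effect and wells lacking A3A enzyme for full effect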
Target sequence (P31941 whole entry, looked up): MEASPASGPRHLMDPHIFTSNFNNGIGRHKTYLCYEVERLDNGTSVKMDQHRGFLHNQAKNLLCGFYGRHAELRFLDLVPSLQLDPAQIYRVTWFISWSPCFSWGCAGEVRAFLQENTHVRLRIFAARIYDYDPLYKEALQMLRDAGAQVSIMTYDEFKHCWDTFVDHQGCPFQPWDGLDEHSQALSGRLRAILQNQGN
Cardio protect: myocardial damage modulation in H9c2 cells. H9c2 cardiomyocytes, H2O2 injury protection, ATPLite, 2 h. protection from H2O2 cell death, % at 20 µM. actives 0.63% (n = 360,000). AID 588492;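 active = compounds giving at least 50% protection of heart cells from peroxide-induced death in the single-dose screen, raw or plate-pattern-corrected value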;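 also: 0% = DMSO wells with peroxide and 100% = DMSO wells without peroxide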
A3G deaminase: blocks human APOBEC3G single-stranded DNA deamination; Q9HC16; recombinant A3G, ssDNA deamination FAM/TAMRA fluorescence; inhibition, % at 20 µM; actives 0.28% (n = 330,000);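 active = inhibition of at least 40% at 20 µM, with no more than 30% in the related APOBEC3A deaminase screen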;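 also: plate controls were DMSO wells with A3G for no effect and wells lacking A3G enzyme for full effect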
Target sequence (Q9HC16 whole entry, looked up): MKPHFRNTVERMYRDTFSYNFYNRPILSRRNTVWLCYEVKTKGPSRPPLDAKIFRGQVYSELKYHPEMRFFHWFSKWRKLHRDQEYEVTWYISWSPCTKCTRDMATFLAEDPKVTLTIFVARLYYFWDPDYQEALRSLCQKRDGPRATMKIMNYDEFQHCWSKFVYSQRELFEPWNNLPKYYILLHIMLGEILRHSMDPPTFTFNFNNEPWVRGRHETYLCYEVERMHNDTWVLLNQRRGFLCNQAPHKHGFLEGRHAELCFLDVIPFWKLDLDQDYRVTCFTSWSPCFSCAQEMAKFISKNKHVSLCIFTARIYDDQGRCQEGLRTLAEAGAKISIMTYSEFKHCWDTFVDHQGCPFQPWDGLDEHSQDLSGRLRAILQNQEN
H9c2 TAG inh: inhibitors of triacylglycerol accumulation. actives 0.66% (n = 230,000). inhibition, % at 12.5 µM. H9c2 cells, Nile Red lipid (TAG) fluorescence; cells loaded with 200 µM oleic acid;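 active = pattern-corrected inhibition of lipid staining of at least 50% with the nuclear-stain viability signal not falling by more than 50%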;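 also: 0% = DMSO wells and 100% = triacsin C control wells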
PfG6PD inh: PfG6PD (Plasmodium falciparum) enzyme inhibition; AID 504690; PfGluPho enzyme, NADPH resazurin-diaphorase fluorescence; inhibition, % at 20 µM; actives 0.78% (n = 350,000);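 active = inhibition reaching at least a set limit at 20 µM in the primary screen, cut at about 59% in these data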;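 also: 0% = DMSO wells with substrate and 100% = DMSO wells lacking glucose-6-phosphate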
NadD inh: NadD (S. aureus) enzyme inhibition. purified NadD enzyme, colorimetric absorbance read-out. inhibition, % at 20 µM. actives 0.78% (n = 360,000). AID 602399; in the data active = inhibition above about 26%
* marks the source's active call; other numbers are inactive results.

Screening CCOc1ccc(S(=O)(=O)Nc2ccc(C(=O)N/N=C(\C)c3ccc(-n4ccnc4)cc3)cc2)cc1 returned A3A deaminase -1, Cardio protect 0, A3G deaminase 1, H9c2 TAG inh 0, PfG6PD inh 0 and NadD inh 42*.
COc1ccc(CC(C(=O)Nc2ccc(OC)cc2)c2nn[nH]n2)cc1 (stereo not drawn) was read as A3A deaminase -4, Cardio protect 0, A3G deaminase -2, H9c2 TAG inh 12, PfG6PD inh -17 and NadD inh 1.
`Cc1cc(N2C(=O)C=CC2=O)c([N+](=O)[O-])cc1C` gave A3A deaminase 1, Cardio protect -13, A3G deaminase 31, PfG6PD inh 91* and NadD inh 4.
`CC1(OC(=O)CCc2ccccc2)C(=O)C=C2C=C(c3ccc(C#N)cc3)N(CC3CC3)C=C2C1=O` (stereo not drawn) gave A3A deaminase -6, Cardio protect -1, A3G deaminase -4, H9c2 TAG inh 5, PfG6PD inh 40 and NadD inh 19.
For CCCCC1CCC(C(=O)Nc2ccc(S(=O)(=O)Nc3nccs3)cc2)CC1 (stereo not drawn) the results were A3A deaminase -1, Cardio protect -12, A3G deaminase -3, PfG6PD inh -6 and NadD inh 33*.
`Nn1c(SCC(=O)Nc2ccccc2Br)nnc1-c1ccco1` gave A3A deaminase -5, Cardio protect 0, A3G deaminase -2, PfG6PD inh -2 and NadD inh 1.
`O=C(CSc1ncccn1)N(Cc1cccnc1)C(CCc1ccccc1)c1nc2ccccc2[nH]1` (stereo not drawn) gave Cardio protect 8 and NadD inh 0.
For Cc1cccc(C(O)c2ncc(-c3ccccc3)[nH]2)c1C (stereo not drawn) the results were Cardio protect -4, H9c2 TAG inh 11 and NadD inh 0.
N=C1SC(c2ccccc2)C(=O)N1c1ncc(Cc2ccccc2)s1 (stereo not drawn) was read as A3A deaminase -4, Cardio protect 43, A3G deaminase -8, H9c2 TAG inh -4, PfG6PD inh -23 and NadD inh 12.
CC(=C/c1ccc(C(C)C)cc1)/C=N/NC(=O)c1ccncc1 was read as A3A deaminase -1, Cardio protect 58*, A3G deaminase -4, PfG6PD inh 1 and NadD inh 2.
For O=C(COC(=O)c1ccc(Cl)cc1)NCC1CCCCC1 the results were A3A deaminase 3, Cardio protect 3, A3G deaminase 5, H9c2 TAG inh 13, PfG6PD inh -10 and NadD inh -7.
`CN(C)CCNC(C(=O)Nc1cccc(C(F)(F)F)c1)c1ccccc1` (stereo not drawn) gave A3A deaminase 1, Cardio protect 1, A3G deaminase -4, H9c2 TAG inh 16, PfG6PD inh 10 and NadD inh 1.
For Cc1ccc(C2CC(=O)N3CN(Cc4ccco4)CSC3=C2C#N)cc1 (stereo not drawn) the results were A3A deaminase -1, Cardio protect 2, A3G deaminase 5, PfG6PD inh 59 and NadD inh 4.
`O=C(N/N=C/c1ccc(Cl)cc1)Nc1ccccc1` gave A3A deaminase 0, Cardio protect -4, A3G deaminase -5, H9c2 TAG inh 4, PfG6PD inh 3 and NadD inh -8.
`COC(=O)[C@]1(C)N[C@H](c2ccc(-c3ccc(OC)cc3)cc2)[C@@H]2C(=O)N(C)C(=O)[C@@H]21` gave A3A deaminase 2, Cardio protect -2, A3G deaminase 1, H9c2 TAG inh -3, PfG6PD inh 3 and NadD inh 5.
CSc1nc2ccc(Nc3nc(N4CCOCC4)nc(N4CCOCC4)n3)cc2s1 was read as A3A deaminase 3, Cardio protect 70*, A3G deaminase -2, PfG6PD inh 10 and NadD inh -2.
For CCN(CC)CCOC(=O)c1ccc(N/C=C(/C#N)c2nc(-c3ccc(OC)c(OC)c3)cs2)cc1 the results were A3A deaminase 2, Cardio protect 17, A3G deaminase -5, H9c2 TAG inh 61*, PfG6PD inh 54 and NadD inh 17.
For COc1cc(S(=O)(=O)NCc2ccc(F)cc2)ccc1-n1cnnn1 the results were A3A deaminase -2, Cardio protect -9, A3G deaminase -8, PfG6PD inh 1 and NadD inh 0.
Cc1ccccc1OCCC(=O)Nc1ccc(S(=O)(=O)N(C)C2CCN(C)CC2)cc1 was read as A3A deaminase 1, Cardio protect -1, A3G deaminase 7, H9c2 TAG inh 9, PfG6PD inh -4 and NadD inh -5.
`CN(C)c1ccc(C(C(=O)NCC2CCCO2)N(Cc2ccccc2)C(=O)c2snc(C(N)=O)c2N)cc1` (stereo not drawn) gave A3A deaminase -5, Cardio protect 51*, A3G deaminase -7, PfG6PD inh 12 and NadD inh 4.
`COc1ccc(-n2c(C)cc(/C=C3\SC(=S)NC3=O)c2C)cc1` gave A3A deaminase -1, Cardio protect -10, A3G deaminase -4, PfG6PD inh -6 and NadD inh 45*.
Screening C#CCOCCOCCOCCNc1nc(N2CCN(C(=O)CCCCCCCCCCNC(=O)[C@H](CCCCN)n3cc(C[C@@H](C)CC)nn3)CC2)nc(N2CCN(C(=O)CCCCCCCCCCNC(=O)[C@@H]([C@H](C)O)n3cc(C)nn3)CC2)n1 returned A3A deaminase 1, Cardio protect -11, A3G deaminase 10, H9c2 TAG inh 49, PfG6PD inh 53 and NadD inh 43*.
COc1ccc2occ(C(=O)c3coc4ccc(O)c(CN(C)C)c34)c2c1 was read as A3A deaminase 6, Cardio protect 61*, A3G deaminase -1, PfG6PD inh 6 and NadD inh -5.
`COc1ccc(NC(=O)c2ccc(N3C(=O)C4CC=C(Cl)CC4C3=O)cc2)cc1` (stereo not drawn) gave A3A deaminase 0, Cardio protect 4, A3G deaminase 2, H9c2 TAG inh 24, PfG6PD inh -3 and NadD inh -2.
O=C(c1ccco1)N1CCN(C(=O)c2cc(-c3ccncc3)nc3ccc(Br)cc23)CC1 was read as A3A deaminase 4, Cardio protect 53*, A3G deaminase 11, H9c2 TAG inh 3, PfG6PD inh 2 and NadD inh 13.
Screening Nc1ccc2nc(-c3cccnc3)[nH]c2c1 returned A3A deaminase 1, Cardio protect 42, A3G deaminase -3, PfG6PD inh 11 and NadD inh -6.
CN1CCN(C(c2ccc(Cl)cc2)c2cc(Cl)c3cccnc3c2O)CC1 (stereo not drawn) was read as A3A deaminase -2, Cardio protect 42, A3G deaminase -1, PfG6PD inh 0 and NadD inh 16.
Screening CC1(C)CC(=O)C2=C(C1)NC1=C(C(=O)c3ccccc31)C2c1cc([N+](=O)[O-])ccc1O (stereo not drawn) returned A3A deaminase -1, Cardio protect -6, A3G deaminase -7, H9c2 TAG inh 2, PfG6PD inh 19 and NadD inh 5.
Screening O=C(CCC(=O)Nc1ccc(F)cc1)N/N=C/c1ccc(O)cc1O returned A3A deaminase 0, Cardio protect 74*, A3G deaminase 2, H9c2 TAG inh 3, PfG6PD inh -11 and NadD inh -2.
Cc1cc(C(=O)COc2ccccc2C(N)=O)c(C)n1C was read as A3A deaminase -9, Cardio protect 52*, A3G deaminase -4, H9c2 TAG inh -2, PfG6PD inh -4 and NadD inh -9.
